Data on 33 targets can be found in the supplement of paper PMC10849652.

About 8,800 targets were measured; listed, in parts, are those with a hit and a random draw of the rest. About 0.5% of all pairs of compound and target were hits. Unmarked numbers belong to inactive results.

Chain of UniProt O95819 (O95819 whole entry, looked up): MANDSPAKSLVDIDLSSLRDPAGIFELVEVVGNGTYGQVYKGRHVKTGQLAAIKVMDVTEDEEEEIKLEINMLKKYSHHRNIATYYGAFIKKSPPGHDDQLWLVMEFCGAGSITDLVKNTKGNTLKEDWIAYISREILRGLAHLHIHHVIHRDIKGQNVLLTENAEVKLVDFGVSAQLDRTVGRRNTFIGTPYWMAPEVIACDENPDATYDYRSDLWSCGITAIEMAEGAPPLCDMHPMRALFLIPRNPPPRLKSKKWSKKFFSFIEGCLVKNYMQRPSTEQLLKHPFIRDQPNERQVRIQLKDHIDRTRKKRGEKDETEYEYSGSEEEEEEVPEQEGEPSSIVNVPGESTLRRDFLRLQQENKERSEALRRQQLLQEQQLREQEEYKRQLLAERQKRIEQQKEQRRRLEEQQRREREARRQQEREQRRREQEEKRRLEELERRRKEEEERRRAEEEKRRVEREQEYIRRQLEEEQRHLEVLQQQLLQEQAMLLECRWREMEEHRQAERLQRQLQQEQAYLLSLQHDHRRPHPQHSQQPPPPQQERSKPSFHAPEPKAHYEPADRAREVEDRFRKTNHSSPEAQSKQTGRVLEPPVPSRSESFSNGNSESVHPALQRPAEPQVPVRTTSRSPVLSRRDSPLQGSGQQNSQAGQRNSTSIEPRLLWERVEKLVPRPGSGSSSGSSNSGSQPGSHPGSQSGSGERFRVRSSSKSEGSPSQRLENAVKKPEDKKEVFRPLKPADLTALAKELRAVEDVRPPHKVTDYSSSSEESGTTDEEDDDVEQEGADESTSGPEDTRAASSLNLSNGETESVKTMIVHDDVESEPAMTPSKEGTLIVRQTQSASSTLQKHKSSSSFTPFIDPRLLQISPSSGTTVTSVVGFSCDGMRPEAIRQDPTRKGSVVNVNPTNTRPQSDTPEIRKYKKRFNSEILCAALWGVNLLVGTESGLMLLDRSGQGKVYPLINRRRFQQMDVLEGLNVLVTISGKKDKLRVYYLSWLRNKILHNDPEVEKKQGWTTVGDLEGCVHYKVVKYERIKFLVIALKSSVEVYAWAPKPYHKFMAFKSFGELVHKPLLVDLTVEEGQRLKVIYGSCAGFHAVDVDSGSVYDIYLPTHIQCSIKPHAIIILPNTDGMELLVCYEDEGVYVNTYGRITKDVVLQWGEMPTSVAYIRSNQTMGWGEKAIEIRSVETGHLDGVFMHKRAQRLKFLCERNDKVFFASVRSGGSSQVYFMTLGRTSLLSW
Chain of UniProt Q9H204 (Q9H204 whole entry, looked up): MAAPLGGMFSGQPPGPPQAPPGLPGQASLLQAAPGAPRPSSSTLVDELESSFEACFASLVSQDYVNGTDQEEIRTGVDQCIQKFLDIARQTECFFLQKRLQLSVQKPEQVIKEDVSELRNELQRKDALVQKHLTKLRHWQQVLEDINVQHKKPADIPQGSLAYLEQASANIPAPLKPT
Chain of UniProt Q7Z7M0 (Q7Z7M0 whole entry, looked up): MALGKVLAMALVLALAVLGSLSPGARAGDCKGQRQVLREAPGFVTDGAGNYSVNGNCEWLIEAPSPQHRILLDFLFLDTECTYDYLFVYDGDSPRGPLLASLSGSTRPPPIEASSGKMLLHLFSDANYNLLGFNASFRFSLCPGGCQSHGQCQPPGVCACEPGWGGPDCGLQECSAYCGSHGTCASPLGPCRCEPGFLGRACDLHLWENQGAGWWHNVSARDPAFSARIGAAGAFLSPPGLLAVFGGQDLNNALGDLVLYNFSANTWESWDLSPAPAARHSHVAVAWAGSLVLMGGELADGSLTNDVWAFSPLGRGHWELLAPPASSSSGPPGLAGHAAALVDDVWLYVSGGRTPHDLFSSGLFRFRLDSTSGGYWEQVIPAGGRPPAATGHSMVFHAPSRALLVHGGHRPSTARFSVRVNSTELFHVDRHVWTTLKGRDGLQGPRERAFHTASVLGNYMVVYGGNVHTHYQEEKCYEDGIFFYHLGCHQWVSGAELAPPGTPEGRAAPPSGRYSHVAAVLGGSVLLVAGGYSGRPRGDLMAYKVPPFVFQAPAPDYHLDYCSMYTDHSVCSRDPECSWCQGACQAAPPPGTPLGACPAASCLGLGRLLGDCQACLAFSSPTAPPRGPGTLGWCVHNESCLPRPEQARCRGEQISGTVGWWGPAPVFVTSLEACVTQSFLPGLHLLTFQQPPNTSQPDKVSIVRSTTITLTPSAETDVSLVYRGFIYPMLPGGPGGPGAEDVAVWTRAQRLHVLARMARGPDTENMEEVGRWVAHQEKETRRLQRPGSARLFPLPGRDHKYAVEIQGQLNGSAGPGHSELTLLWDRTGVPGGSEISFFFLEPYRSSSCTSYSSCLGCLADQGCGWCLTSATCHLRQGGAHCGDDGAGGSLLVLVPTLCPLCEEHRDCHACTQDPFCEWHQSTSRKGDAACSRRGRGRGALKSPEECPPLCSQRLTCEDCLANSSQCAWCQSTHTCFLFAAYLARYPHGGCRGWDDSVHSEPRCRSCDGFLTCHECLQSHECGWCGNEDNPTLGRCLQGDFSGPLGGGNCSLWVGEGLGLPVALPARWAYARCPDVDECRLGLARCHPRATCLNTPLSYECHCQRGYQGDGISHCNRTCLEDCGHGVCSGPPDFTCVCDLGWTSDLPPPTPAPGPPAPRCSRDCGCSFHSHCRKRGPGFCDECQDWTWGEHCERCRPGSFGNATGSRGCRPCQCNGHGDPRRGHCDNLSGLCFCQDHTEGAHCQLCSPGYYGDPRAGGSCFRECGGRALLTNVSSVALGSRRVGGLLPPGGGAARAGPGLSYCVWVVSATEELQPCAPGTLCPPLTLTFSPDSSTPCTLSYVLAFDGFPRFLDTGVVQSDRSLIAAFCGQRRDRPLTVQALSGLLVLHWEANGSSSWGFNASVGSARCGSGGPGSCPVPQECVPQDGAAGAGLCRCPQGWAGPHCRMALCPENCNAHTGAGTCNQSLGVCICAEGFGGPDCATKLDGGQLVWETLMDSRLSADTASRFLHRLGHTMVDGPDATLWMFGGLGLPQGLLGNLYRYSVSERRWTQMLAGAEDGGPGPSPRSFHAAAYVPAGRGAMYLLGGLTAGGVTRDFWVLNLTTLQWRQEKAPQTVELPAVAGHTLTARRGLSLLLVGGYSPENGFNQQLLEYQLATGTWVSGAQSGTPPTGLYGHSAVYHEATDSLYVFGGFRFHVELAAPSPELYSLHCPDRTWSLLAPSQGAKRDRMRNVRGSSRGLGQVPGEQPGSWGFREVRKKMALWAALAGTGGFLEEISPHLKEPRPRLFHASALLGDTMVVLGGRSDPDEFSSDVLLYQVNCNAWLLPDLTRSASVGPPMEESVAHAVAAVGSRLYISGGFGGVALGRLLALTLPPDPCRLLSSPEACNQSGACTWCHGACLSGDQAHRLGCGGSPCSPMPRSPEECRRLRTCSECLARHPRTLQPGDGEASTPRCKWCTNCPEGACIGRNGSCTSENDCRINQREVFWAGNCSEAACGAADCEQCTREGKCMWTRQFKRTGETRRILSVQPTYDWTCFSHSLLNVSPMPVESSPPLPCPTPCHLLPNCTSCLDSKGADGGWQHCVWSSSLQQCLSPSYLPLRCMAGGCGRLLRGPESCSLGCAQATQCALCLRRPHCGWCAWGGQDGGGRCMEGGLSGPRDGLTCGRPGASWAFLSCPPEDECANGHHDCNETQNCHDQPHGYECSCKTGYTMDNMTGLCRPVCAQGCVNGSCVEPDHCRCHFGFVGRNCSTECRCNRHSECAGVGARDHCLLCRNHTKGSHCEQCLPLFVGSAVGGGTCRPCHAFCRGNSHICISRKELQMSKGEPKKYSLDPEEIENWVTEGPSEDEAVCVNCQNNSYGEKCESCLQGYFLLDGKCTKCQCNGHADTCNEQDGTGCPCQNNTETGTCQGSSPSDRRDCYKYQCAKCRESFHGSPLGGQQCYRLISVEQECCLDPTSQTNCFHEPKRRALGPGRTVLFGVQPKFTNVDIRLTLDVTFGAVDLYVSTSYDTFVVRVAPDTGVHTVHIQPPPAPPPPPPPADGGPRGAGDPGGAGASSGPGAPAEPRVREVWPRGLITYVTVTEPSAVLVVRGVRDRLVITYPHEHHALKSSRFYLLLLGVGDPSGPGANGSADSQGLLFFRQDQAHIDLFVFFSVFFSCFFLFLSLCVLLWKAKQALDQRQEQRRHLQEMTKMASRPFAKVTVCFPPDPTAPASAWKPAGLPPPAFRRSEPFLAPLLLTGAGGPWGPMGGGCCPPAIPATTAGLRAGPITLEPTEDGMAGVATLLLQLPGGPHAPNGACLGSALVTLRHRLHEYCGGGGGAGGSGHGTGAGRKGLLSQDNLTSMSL
Chain of UniProt P53667 (P53667 whole entry, looked up): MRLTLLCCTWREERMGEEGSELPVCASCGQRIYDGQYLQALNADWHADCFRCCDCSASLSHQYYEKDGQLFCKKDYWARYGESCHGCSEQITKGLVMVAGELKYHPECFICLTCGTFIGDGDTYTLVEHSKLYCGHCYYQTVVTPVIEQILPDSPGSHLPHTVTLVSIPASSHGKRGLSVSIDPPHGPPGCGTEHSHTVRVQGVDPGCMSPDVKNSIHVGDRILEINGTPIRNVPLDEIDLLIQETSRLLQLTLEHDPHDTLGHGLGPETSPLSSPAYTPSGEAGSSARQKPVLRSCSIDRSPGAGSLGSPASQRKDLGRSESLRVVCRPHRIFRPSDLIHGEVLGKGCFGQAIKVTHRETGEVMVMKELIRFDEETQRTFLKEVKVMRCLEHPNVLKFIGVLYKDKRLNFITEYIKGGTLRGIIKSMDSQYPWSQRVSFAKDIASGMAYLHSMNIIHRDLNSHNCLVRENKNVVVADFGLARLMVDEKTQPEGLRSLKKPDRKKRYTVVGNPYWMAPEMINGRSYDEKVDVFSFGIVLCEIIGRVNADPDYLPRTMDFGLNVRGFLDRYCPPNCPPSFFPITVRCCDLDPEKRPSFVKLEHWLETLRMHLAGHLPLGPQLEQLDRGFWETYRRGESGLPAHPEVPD
Chain of UniProt Q8WXB1 (Q8WXB1 whole entry, looked up): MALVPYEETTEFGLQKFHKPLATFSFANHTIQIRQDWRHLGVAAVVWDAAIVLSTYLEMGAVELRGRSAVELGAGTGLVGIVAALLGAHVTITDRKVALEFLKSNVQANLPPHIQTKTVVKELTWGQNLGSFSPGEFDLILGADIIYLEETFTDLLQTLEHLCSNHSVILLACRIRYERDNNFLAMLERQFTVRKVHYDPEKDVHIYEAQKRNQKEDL

Compound in one experiment: C[C@H](C1=CC=C(C=C1)C(=O)NC2=C3C=CNC3=NC=C2)N
The experiment in a line: log2 fold change, soluble protein after heating vs DMSO (PISA); higher = thermal stabilisation; K562 lysate, 10 uM; active = over 0.2 and 3.5 SD of the protein, either way, in both replicates (recomputed). In short, it runs like this:
(§1)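 Dounce homogenisation of K562 pellets in PBS pH 7.4 with 1 mM MgCl2 produced a crude extract, used at 1 mg/mL protein. Exposure to 10 μM compound lasted 30 min, and aliquots were then heated for 3 min across 48°C-58°C, pooled and brought to 0.5% NP-40 at 4°C. The supernatant after 21,000xg for 90 min was quantified by TMTpro 16plex LC-MS/MS with channel sums equalised. Duplicate values are given as log-two fold change in thermal stability relative to solvent controls.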
For LGALS3BP (UniProt Q08380), the log2 fold change was 0.035.

As to MRPL22 (UniProt Q9NWU5), the log2 fold change is -0.038.

As for LEPROT (UniProt O15243), the log2 fold change was -0.019.

Take KIF2A isoform 2 (UniProt O00139): the log2 fold change was 0.192.

With KIFC3 isoform 6 (UniProt Q9BVG8), the log2 fold change is -1.85 (active).

As for MAPK12 (UniProt P53778), the log2 fold change was 0.868 (active).

Turning to LSM11 (UniProt P83369), the log2 fold change is -0.123.

On to MRC2 (UniProt Q9UBG0), for which the log2 fold change is -0.192.

On to MARCHF6 (UniProt O60337), for which the log2 fold change was -0.073.

For the target LRRC9 (UniProt Q6ZRR7), the log2 fold change is 0.032.

With MCUB (UniProt Q9NWR8), the log2 fold change is 0.187.

Consider MMS22L (UniProt Q6ZRQ5), for which the log2 fold change is 0.065.

As for LIMK1 (UniProt P53667), the log2 fold change was 0.029.

In the case of MEGF8 (UniProt Q7Z7M0), the log2 fold change is -0.077.

With LY6E (UniProt Q16553), the log2 fold change is -1.51 (active).

As for MAP4K4 isoform 3 (UniProt O95819), the log2 fold change is 0.201.

Consider MED28 (UniProt Q9H204), for which the log2 fold change is -0.039.

Consider MME (UniProt P08473), for which the log2 fold change is 0.037.

On to LRRC7 (UniProt Q96NW7), for which the log2 fold change is -0.025.

Consider MAPK7 (UniProt Q13164), for which the log2 fold change is -0.083.

On to METTL21A (UniProt Q8WXB1), for which the log2 fold change is -0.083.

Compound in the next experiment: C[C@H](Nc1ncnc2nc[nH]c12)c1cc2cccc(Cl)c2c(=O)n1-c1ccccc1 [duvelisib]
The experiment is described as above. In short, it runs like this:
as §1
For LGALS3BP (UniProt Q08380), the log2 fold change was -0.149.

As for MAPKAP1 (UniProt Q9BPZ7), the log2 fold change was -0.192.

Consider KRIT1 (UniProt O00522), for which the log2 fold change is -0.001.

Turning to KMT2B (UniProt Q9UMN6), the log2 fold change is -0.034.

For the target KLHL12 isoform 2 (UniProt Q53G59), the log2 fold change was 0.084.

Take MEX3A (UniProt A1L020): the log2 fold change is 0.196.

Take KIFC3 isoform 6 (UniProt Q9BVG8): the log2 fold change was 0.089.

For MAPK12 (UniProt P53778), the log2 fold change is -0.061.

With LSM11 (UniProt P83369), the log2 fold change was 0.009.

On to MRC2 (UniProt Q9UBG0), for which the log2 fold change was -0.49.

Turning to MARCHF6 (UniProt O60337), the log2 fold change is 0.103.

Regarding KIF18B (UniProt Q86Y91), the log2 fold change is 0.068.

As for MCUB (UniProt Q9NWR8), the log2 fold change is -0.018.

Take MMS22L (UniProt Q6ZRQ5): the log2 fold change is -0.106.

Regarding LIMK1 (UniProt P53667), the log2 fold change was 0.109.

With MCMBP isoform 2 (UniProt Q9BTE3), the log2 fold change is -0.03.

In the case of MAP4K4 isoform 6 (UniProt O95819), the log2 fold change was -0.038.

KRAS isoform 2 (UniProt P01116): the log2 fold change was -0.022.

As to MEGF8 (UniProt Q7Z7M0), the log2 fold change was -0.167.

Regarding MAP4 isoform 5 (UniProt P27816), the log2 fold change is 0.159.

Regarding MAP4K4 isoform 3 (UniProt O95819), the log2 fold change was 0.078.

On to MINDY1 isoform 3 (UniProt Q8N5J2), for which the log2 fold change was 0.051.

As for MED28 (UniProt Q9H204), the log2 fold change is -0.034.

On to MME (UniProt P08473), for which the log2 fold change is 0.066.

As for LRRC7 (UniProt Q96NW7), the log2 fold change is 0.083.

Regarding KIF21A (UniProt H0YI78), the log2 fold change is -0.013.

With METTL21A (UniProt Q8WXB1), the log2 fold change was 0.131.
